Reference: PMC7862700, “An all-to-all approach to the identification of sequence-specific readers for epigenetic DNA modifications on cytosine”

How the values were obtained:
Assay in all cases: DAPPL (digital affinity profiling via proximity ligation, sequencing); 10 mM Tris-HCl pH 7.5, 50 mM NaCl, 1 mM DTT, 4% glycerol, room temperature, 30 min; GST-TFs on glutathione beads, 16-mer random dsDNA library, 0.1% formaldehyde crosslink after washing; high values mean tight binding
Conditions in all cases: protein: recombinant; tags: N-terminal GST; dsDNA, one strand shown
FLI1 = target: T1, FLI1 (Homo sapiens, UniProt Q01543 1-452)
T1 sequence: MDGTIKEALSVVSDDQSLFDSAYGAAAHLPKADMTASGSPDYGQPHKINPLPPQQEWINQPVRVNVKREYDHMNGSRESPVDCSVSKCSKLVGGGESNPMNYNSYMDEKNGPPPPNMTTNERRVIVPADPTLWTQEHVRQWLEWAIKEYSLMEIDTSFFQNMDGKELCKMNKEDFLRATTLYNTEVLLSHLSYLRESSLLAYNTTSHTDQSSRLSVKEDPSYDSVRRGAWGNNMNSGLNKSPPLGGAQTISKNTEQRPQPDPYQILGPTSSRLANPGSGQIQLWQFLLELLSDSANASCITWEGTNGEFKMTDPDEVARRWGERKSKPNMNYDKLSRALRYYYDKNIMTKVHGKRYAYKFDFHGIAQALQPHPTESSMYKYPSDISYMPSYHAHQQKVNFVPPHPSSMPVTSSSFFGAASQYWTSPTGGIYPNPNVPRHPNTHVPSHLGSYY
Summary of the method: (§1)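 A tag-only sample was pooled with DNA-barcoded human transcription factors that had been expressed in yeast as GST fusions and captured on glutathione beads. The pools were incubated for 30 min at room temperature with 200 nmole of a random double-stranded 16-mer DNA library in Tris/NaCl/DTT/glycerol buffer, then washed, crosslinked with 0.1% formaldehyde, proximity-ligated (BsaI/T4 ligase, 1 h, 37 °C), PCR-amplified and sequenced on an Illumina NextSeq500. Binding signal is each hexamer's read frequency for a factor divided by its frequency for the tag-only sample.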

ELK1 = target: T2, ELK1 (Homo sapiens, UniProt P19419 1-428)
T2 sequence: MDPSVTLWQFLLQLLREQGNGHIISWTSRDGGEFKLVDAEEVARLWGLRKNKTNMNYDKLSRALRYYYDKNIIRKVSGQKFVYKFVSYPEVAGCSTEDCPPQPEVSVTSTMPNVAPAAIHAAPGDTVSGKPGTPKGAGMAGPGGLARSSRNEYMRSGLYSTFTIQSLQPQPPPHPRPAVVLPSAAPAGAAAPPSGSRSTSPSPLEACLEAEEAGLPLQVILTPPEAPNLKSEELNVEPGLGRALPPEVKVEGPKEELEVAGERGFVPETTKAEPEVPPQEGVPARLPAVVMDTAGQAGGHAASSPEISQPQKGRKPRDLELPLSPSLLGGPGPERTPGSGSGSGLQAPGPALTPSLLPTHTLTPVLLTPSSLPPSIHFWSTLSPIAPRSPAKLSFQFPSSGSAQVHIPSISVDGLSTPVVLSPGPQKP
Summary of the method: as §1

GABPA = target: T3, GABPA (Homo sapiens, UniProt Q06546 1-454)
T3 sequence: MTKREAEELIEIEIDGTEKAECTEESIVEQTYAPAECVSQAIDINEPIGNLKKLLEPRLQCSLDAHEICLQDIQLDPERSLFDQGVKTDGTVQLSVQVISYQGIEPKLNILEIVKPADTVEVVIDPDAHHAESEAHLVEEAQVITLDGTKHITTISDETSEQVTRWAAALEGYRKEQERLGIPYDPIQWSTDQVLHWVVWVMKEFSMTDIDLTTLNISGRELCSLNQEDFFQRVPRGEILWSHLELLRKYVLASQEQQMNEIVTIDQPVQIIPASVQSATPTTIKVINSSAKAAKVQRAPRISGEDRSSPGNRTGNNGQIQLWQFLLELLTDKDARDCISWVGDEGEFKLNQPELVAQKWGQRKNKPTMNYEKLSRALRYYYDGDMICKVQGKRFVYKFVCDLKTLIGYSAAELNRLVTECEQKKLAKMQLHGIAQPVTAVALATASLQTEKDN
Summary of the method: as §1

ERG = target: T4, ERG (Homo sapiens, UniProt P11308 1-479)
T4 sequence: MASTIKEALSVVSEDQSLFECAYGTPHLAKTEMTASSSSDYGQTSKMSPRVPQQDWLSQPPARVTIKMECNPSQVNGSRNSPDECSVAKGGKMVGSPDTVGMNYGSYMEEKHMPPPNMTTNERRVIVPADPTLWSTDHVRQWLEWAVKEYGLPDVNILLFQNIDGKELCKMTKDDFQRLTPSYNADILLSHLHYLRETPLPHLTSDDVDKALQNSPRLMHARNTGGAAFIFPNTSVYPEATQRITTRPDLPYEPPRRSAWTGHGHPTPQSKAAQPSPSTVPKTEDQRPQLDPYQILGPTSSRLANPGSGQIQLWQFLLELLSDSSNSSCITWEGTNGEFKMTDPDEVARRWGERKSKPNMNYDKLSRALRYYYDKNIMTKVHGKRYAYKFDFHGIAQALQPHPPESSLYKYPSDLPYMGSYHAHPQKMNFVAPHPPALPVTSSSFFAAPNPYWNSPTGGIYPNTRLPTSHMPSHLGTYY
Summary of the method: as §1

ELF1 = ELF1 (Homo sapiens, UniProt P32519 1-619)
Sequence of ELF1 (P32519 whole entry): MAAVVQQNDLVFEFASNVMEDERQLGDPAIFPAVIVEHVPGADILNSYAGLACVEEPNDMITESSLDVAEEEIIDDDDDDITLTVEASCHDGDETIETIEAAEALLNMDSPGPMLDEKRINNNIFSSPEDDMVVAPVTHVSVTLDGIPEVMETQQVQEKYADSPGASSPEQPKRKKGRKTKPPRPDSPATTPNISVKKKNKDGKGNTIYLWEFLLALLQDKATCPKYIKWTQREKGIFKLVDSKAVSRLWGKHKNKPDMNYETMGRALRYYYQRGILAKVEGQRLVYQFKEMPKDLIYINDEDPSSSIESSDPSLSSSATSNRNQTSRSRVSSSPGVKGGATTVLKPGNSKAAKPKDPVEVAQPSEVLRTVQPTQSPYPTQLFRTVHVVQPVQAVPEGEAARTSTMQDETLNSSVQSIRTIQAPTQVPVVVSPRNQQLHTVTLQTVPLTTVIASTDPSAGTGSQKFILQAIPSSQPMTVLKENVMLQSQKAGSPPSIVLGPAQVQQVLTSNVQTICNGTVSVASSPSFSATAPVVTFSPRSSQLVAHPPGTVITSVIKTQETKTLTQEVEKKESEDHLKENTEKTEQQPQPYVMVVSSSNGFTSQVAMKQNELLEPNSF
Summary of the method: as §1

EHF = target: T5, EHF (Homo sapiens, UniProt Q9NZC4 1-300)
T5 sequence: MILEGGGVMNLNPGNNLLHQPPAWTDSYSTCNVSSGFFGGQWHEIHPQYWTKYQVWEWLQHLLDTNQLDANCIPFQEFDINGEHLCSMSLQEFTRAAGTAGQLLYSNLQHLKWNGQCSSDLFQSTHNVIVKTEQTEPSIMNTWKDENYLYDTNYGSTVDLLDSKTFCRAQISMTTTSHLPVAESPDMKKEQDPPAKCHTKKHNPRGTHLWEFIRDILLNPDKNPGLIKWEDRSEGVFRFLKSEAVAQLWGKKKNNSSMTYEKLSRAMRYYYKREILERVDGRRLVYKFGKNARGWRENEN
Summary of the method: as §1

SPI1 = SPI1 (Homo sapiens, UniProt P17947 1-270)
Summary of the method: as §1

SPIB = SPIB (Homo sapiens, UniProt Q01892 1-262)
Sequence of SPIB (Q01892 whole entry): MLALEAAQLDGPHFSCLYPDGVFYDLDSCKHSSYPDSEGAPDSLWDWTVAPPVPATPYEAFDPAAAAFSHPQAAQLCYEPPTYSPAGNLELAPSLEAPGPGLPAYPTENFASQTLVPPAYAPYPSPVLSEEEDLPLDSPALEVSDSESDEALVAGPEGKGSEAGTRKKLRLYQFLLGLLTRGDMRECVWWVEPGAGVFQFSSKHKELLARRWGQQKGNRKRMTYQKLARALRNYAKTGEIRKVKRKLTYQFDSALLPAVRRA
Summary of the method: as §1

ELK3 = target: T6, ELK3 (Homo sapiens, UniProt P41970 1-407)
T6 sequence: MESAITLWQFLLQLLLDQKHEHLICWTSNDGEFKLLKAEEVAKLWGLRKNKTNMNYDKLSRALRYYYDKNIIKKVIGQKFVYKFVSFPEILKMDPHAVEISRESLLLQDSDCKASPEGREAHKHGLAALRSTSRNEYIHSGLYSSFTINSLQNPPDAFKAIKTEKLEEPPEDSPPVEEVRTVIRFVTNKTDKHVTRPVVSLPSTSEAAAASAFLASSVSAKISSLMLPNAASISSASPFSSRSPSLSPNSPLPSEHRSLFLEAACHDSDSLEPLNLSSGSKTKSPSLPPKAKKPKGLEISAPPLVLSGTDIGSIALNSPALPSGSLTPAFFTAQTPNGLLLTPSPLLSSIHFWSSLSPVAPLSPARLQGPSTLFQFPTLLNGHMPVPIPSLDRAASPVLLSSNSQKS
Summary of the method: as §1

TTTGAT
binding signal (FLI1): 1.37 fold enrichment (6-mer frequency, TF over GST control) | binding signal (ELK1): 1.36 fold enrichment (6-mer frequency, TF over GST control) | binding signal (GABPA): 1.26 fold enrichment (6-mer frequency, TF over GST control) | binding signal (ERG): 1.3 fold enrichment (6-mer frequency, TF over GST control) | binding signal (ELF1): 1.23 fold enrichment (6-mer frequency, TF over GST control) | binding signal (EHF): 1.25 fold enrichment (6-mer frequency, TF over GST control) | binding signal (SPI1): 1.22 fold enrichment (6-mer frequency, TF over GST control) | binding signal (SPIB): 1.31 fold enrichment (6-mer frequency, TF over GST control) | binding signal (ELK3): 1.12 fold enrichment (6-mer frequency, TF over GST control)
